In PubChem BioAssay (NCI) one finds growth data, which are given here for 9 molecules.

The panel holds about 83,000 compounds, 20% with a hit somewhere; the sample as a whole holds those more often.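 Step 1: grow cells in 96-well plates. Step 2: add test compound at a single concentration. Step 3: incubate 48 h. Step 4: record percent growth.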 Values without a mark were called inactive. Activity calls are given as the source filed them. How the source made its calls: active means growth percent below 10; inactive means the rest.

Test systems include NCI-H23 lung; NCI-H226 lung; NCI-H322M lung; HOP-62 NSCLC; NCI-H460 lung; A549/ATCC NSCLC; 786-0 renal; COLO 205 colon; DU-145 prostate; K-562 leukemia; MALME-3M melanoma; MDA-MB-231 breast; RXF 393 renal; SF-268 CNS; SF-295 CNS; SF-539 CNS; UACC-257 melanoma; M14 melanoma.
Holding throughout (assay): NCI-60 one-dose screen, 48 h (100 = growth as untreated, 0 = no growth, -100 = all killed)
Common to all, as to settings: 10 µM unless noted

As for `[N-]=[N+]=Nc1ncc(-c2ccc(C(F)(F)F)cc2)c(NC2CCCCCC2)n1`, the growth was 38% [100 µM] in the experiment on NCI-H23 lung; 60.3% [100 µM] with NCI-H226 lung; 47.6% [100 µM] in the experiment with NCI-H322M lung; 69.9% [100 µM] in the experiment on HOP-62 NSCLC; 18.4% [100 µM] in the experiment on NCI-H460 lung; 23.6% [100 µM] with A549/ATCC NSCLC. The growth is 38.1% [100 µM] in the experiment with 786-0 renal; 36.3% [100 µM] in the experiment on COLO 205 colon; 37.1% [100 µM] with DU-145 prostate; 8.78% [100 µM] (active) in the experiment with K-562 leukemia; 62.3% [100 µM] with MALME-3M melanoma; 42.3% [100 µM] in the experiment on MDA-MB-231 breast. The growth in the experiment on RXF 393 renal was 43.5% [100 µM]; in the experiment on SF-268 CNS, 38% [100 µM]; in the experiment on SF-295 CNS, -19.7% [100 µM] (active); in the experiment on SF-539 CNS it was 66.2% [100 µM]; with UACC-257 melanoma it was 27.6% [100 µM]; with M14 melanoma, 34.7% [100 µM].
`CC(C)(CNC1CCCCC1)OC(=O)c1ccccc1`: the growth with NCI-H23 lung was 107%; in the experiment on NCI-H226 lung it was 97.8%; in the experiment on NCI-H322M lung, 103%; with HOP-62 NSCLC, 102%; in the experiment with NCI-H460 lung it was 106%; in the experiment on A549/ATCC NSCLC it was 108%. The growth was 100% with 786-0 renal; 104% with COLO 205 colon; 104% in the experiment with DU-145 prostate; 94.1% in the experiment on K-562 leukemia; 99.2% with MALME-3M melanoma; 110% with MDA-MB-231 breast. For the same molecule, the growth in the experiment on RXF 393 renal is 102%; in the experiment on SF-268 CNS it was 107%; in the experiment on SF-295 CNS it was 94.1%; in the experiment with SF-539 CNS it was 108%; with UACC-257 melanoma, 110%; with M14 melanoma, 102%.
For `O=C(OCC1CC2(Cl)C(Cl)=C(Cl)C1(Cl)C2(Cl)Cl)C1C(C(=O)OCC2CC3(Cl)C(Cl)=C(Cl)C2(Cl)C3(Cl)Cl)C2(Cl)C(Cl)=C(Cl)C1(Cl)C2(Cl)Cl` (configuration not stated), the growth was 105% with NCI-H23 lung; 99.2% in the experiment with NCI-H226 lung; 98.4% with NCI-H322M lung; 108% in the experiment with HOP-62 NSCLC; 114% in the experiment with NCI-H460 lung; 103% in the experiment with A549/ATCC NSCLC. Also, the growth in the experiment with 786-0 renal was 94%; in the experiment on COLO 205 colon, 99.7%; in the experiment with DU-145 prostate, 97.4%; in the experiment with K-562 leukemia, 94.7%; with MALME-3M melanoma, 98.6%; in the experiment with MDA-MB-231 breast it was 109%. The growth in the experiment on RXF 393 renal is 104%; with SF-268 CNS, 100%; in the experiment on SF-295 CNS it was 94.8%; with SF-539 CNS it was 97.9%; with UACC-257 melanoma it was 113%; in the experiment with M14 melanoma, 98.5%.
`COc1cccc(-c2cc(-c3cc4ccccc4oc3=O)nc(N)n2)c1`: the growth with NCI-H23 lung was 101%; in the experiment on NCI-H226 lung, 91.2%; with NCI-H322M lung, 123%; with HOP-62 NSCLC, 97.7%; in the experiment with NCI-H460 lung it was 102%; with A549/ATCC NSCLC it was 95%. Besides, the growth was 101% with 786-0 renal; 108% in the experiment with COLO 205 colon; 112% with DU-145 prostate; 99% in the experiment with K-562 leukemia; 121% with MALME-3M melanoma; 90.4% in the experiment with MDA-MB-231 breast. The growth in the experiment on RXF 393 renal was 108%; in the experiment with SF-268 CNS, 101%; with SF-295 CNS, 125%; in the experiment on SF-539 CNS it was 132%; with UACC-257 melanoma it was 108%; in the experiment with M14 melanoma, 100%.
Take `CCCCCCCCCCCCCCCCNC(=S)N/N=C/c1ccc(O)cc1O`: the growth was 77.1% in the experiment with NCI-H23 lung; 76% in the experiment with NCI-H226 lung; 95.2% in the experiment on NCI-H322M lung; 83.1% with HOP-62 NSCLC; 37.1% with NCI-H460 lung; 55.1% with A549/ATCC NSCLC. Besides, the growth is 73.3% in the experiment with 786-0 renal; 98% with COLO 205 colon; 79.2% in the experiment with DU-145 prostate; 70.3% in the experiment with K-562 leukemia; 100% in the experiment on MALME-3M melanoma; 81% in the experiment on MDA-MB-231 breast. For the same molecule, the growth with RXF 393 renal was 74.9%; with SF-268 CNS, 69%; in the experiment on SF-295 CNS, 65.5%; in the experiment on SF-539 CNS it was 110%; in the experiment with UACC-257 melanoma, 85.9%; with M14 melanoma, 61.8%.
As for `Cc1cc2cn3c4ccc(O)cc4nc(N)c3c2cc1C`, the growth in the experiment with NCI-H23 lung was 26.8%; in the experiment with NCI-H226 lung it was 45.9%; in the experiment on NCI-H322M lung, 7.56% (active); in the experiment on HOP-62 NSCLC, 13.6%; with NCI-H460 lung it was -36.1% (active); with A549/ATCC NSCLC, 8.84% (active). Moreover, the growth in the experiment with 786-0 renal is 13.5%; with COLO 205 colon it was -56.4% (active); in the experiment on DU-145 prostate, 4.25% (active); in the experiment with K-562 leukemia it was -14.9% (active); in the experiment with MALME-3M melanoma it was 39.6%; in the experiment on MDA-MB-231 breast, 27.3%. For the same molecule, the growth in the experiment with RXF 393 renal was 41.1%; in the experiment with SF-268 CNS, 12.9%; in the experiment on SF-295 CNS, 1.42% (active); in the experiment on SF-539 CNS, 11.4%; in the experiment on UACC-257 melanoma it was 53.1%; in the experiment with M14 melanoma, 4.96% (active).
As to `COC(=O)c1cc(O)c2cc3c(cc2c1-c1cc(OC)c(OC)c(OC)c1)OCO3`, the growth in the experiment with NCI-H23 lung was 49.9%; in the experiment on NCI-H226 lung, 50.6%; with NCI-H322M lung, 59.9%; in the experiment on HOP-62 NSCLC it was 28%; in the experiment with NCI-H460 lung it was 14.7%; with A549/ATCC NSCLC, 45.1%. In addition, the growth was 29.6% with 786-0 renal; 5.08% (active) in the experiment with COLO 205 colon; 40.6% in the experiment with DU-145 prostate; 15.4% in the experiment with K-562 leukemia; 48.3% in the experiment with MALME-3M melanoma; 40.2% with MDA-MB-231 breast. Besides, the growth with RXF 393 renal is -31.3% (active); with SF-268 CNS, 47.8%; in the experiment with SF-295 CNS, 26.3%; in the experiment with SF-539 CNS, 13.3%; in the experiment with UACC-257 melanoma, 60.1%; with M14 melanoma, 19%.
In the case of `O=c1c2c(c3ccccc3n1-c1ccccc1)NC(=S)NC2c1ccccc1` (configuration not stated), the growth is 98.5% in the experiment on NCI-H23 lung; 92.1% in the experiment with NCI-H226 lung; 130% with NCI-H322M lung; 90.5% in the experiment with HOP-62 NSCLC; 104% in the experiment on NCI-H460 lung; 103% in the experiment with A549/ATCC NSCLC. The growth with 786-0 renal is 97.3%; with COLO 205 colon, 113%; in the experiment with DU-145 prostate it was 115%; in the experiment with K-562 leukemia, 101%; in the experiment with MALME-3M melanoma it was 112%; in the experiment on MDA-MB-231 breast, 84.7%. Further, the growth in the experiment with RXF 393 renal is 117%; in the experiment on SF-268 CNS it was 104%; in the experiment on SF-295 CNS it was 121%; with SF-539 CNS, 94.8%; in the experiment on UACC-257 melanoma, 108%; in the experiment with M14 melanoma it was 98.8%.
`O=C(Nc1ccc(-n2cc(-c3ccncc3)c(-c3ccc(Cl)c(O)c3)n2)cc1)Nc1ccc(Cl)c(C(F)(F)F)c1`: the growth is 3.39% (active) in the experiment with NCI-H23 lung; 68.2% in the experiment with NCI-H226 lung; 12% in the experiment with NCI-H322M lung; -7.48% (active) in the experiment on HOP-62 NSCLC; -29.3% (active) in the experiment on NCI-H460 lung; 6.06% (active) with A549/ATCC NSCLC. For the same molecule, the growth with 786-0 renal is -44.8% (active); in the experiment on COLO 205 colon, -66.5% (active); in the experiment on DU-145 prostate, 23.2%; in the experiment with K-562 leukemia, 8.1% (active); with MALME-3M melanoma, -13.6% (active); in the experiment with MDA-MB-231 breast it was -24.8% (active). Besides, the growth is -47.8% (active) in the experiment with RXF 393 renal; 23.3% with SF-268 CNS; -44.5% (active) in the experiment on SF-295 CNS; 2.77% (active) in the experiment with SF-539 CNS; -9.1% (active) in the experiment with UACC-257 melanoma; -58.6% (active) in the experiment on M14 melanoma.
